In PubChem BioAssay (Tox21):
Results filed as inconclusive are left out. Calls of active or inactive are those of the source. Calls come from the whole dose curve; as a rule, active = well fitted curve in the direction sought with a large enough effect in the repeat runs; inconclusive = weak or mixed curves; inactive = no such curve, though single readings can be large; an effect the other way counts as inactive or inconclusive.

Key:
[1] = qHTS RealTime-Glo MT Cell Viability Assay in HEK293 cells - 16 hour (AID 1224872); note: nearly all actives have a fitted effect of over 50% in size; note: potency is the fitted concentration of half-maximal effect
Procedure, shortened: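 Homogeneous bioluminescent viability format in HEK293 cells (600 cells/well). Following 5 h at 37 C/5% CO2, 23 nL compound was pintooled; the signal was measured repeatedly during 40 h incubation.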

[2] = qHTS RealTime-Glo MT Cell Viability Assay in HepG2 cells - 8 hour (AID 1224873); note: nearly all actives have a fitted effect of over 55% in size
Procedure, shortened: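 HepG2 cells mixed with RealTime-Glo MT reagents (NanoLuc plus cell-permeant prosubstrate) were seeded at 600 cells/well, incubated 5 h at 37 C/5% CO2, then pinned with compounds in DMSO; nonlytic luminescence tracked viability during 40 h treatment.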

[3] = qHTS RealTime-Glo MT Cell Viability Assay in HEK293 cells - 40 hour (AID 1224874); settings: RealTime-Glo luminescence; max response: active compounds read low; note: nearly all actives have a fitted effect of over 50% in size; note: potency is the fitted concentration of half-maximal effect
Procedure, shortened: (§1)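 Nonlytic bioluminescent viability monitoring. HEK293 at 600 cells/well with reagent; 5 h settle; compound transfer by pintool; plates held at 37 C and read at set time points.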

[4] = A CellTox Green Cytotoxicity Assay to monitor cytotoxicity in HEK293 cells - 24 hour (AID 1224875); note: nearly all actives have a fitted effect of over 45% in size; note: potency is the fitted concentration of half-maximal effect
Procedure, shortened: (§2)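 Cytotoxicity was tracked continuously in HEK293 cells by a DNA-binding dye excluded from viable cells. Compounds were transferred in DMSO 5 h after seeding; fluorescence was recorded at intervals up to 40 h.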

[5] = A CellTox Green Cytotoxicity Assay to monitor cytotoxicity in HepG2 cells - 16 hour (AID 1224876); note: nearly all actives have a fitted effect of over 45% in size; note: potency is the fitted concentration of half-maximal effect
Procedure, shortened: (§3)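 Real-time, homogeneous cytotoxicity readout: dead-cell DNA staining by CellTox Green in HepG2 monolayers, fluorescence measured at timed intervals up to 40 h of continuous compound exposure.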

[6] = qHTS RealTime-Glo MT Cell Viability Assay in HepG2 cells - 32 hour (AID 1224877); note: nearly all actives have a fitted effect of over 55% in size
Procedure, shortened: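 Cell number in HepG2 cultures estimated from NanoLuc luminescence generated by metabolic reduction of a prosubstrate by living cells. The homogeneous, nonlytic format allowed repeated reads at 0, 8, 16, 24, 32 and 40 h of compound exposure.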

[7] = A CellTox Green Cytotoxicity Assay to monitor cytotoxicity in HepG2 cells - 24 hour (AID 1224878); note: nearly all actives have a fitted effect of over 45% in size; note: potency is the fitted concentration of half-maximal effect
Procedure, shortened: as §3

[8] = A CellTox Green Cytotoxicity Assay to monitor cytotoxicity in HepG2 cells - 40 hour (AID 1224879); note: nearly all actives have a fitted effect of over 40% in size; note: potency is the fitted concentration of half-maximal effect
Procedure, shortened: as §3

[9] = qHTS RealTime-Glo MT Cell Viability Assay in HEK293 cells - 0 hour (AID 1224880); note: top concentration of the series differs between compounds; nearly all actives have a fitted effect of over 45% in size
Procedure, shortened: as §1

[10] = A CellTox Green Cytotoxicity Assay to monitor cytotoxicity in HEK293 cells - 32 hour (AID 1224881); note: nearly all actives have a fitted effect of over 40% in size
Procedure, shortened: as §2
% is set by controls: 0 for no effect and ±100 for the full control effect.

CS(=O)(=O)c1ccc([C@@H](C[C@H]2CCC(=O)C2)C(=O)Nc2cnccn2)cc1Cl
inactive: Potency [1] | Potency [2] | max response [3] 0.0186% | Potency [4] | Potency [5] | Potency [6] | Potency [7] | Potency [8] | Potency [9] | Potency [10]

CC(C)N(C)C
inactive: Potency [1] | Potency [2] | max response [3] 0.0453% | Potency [4] | Potency [5] | Potency [6] | Potency [7] | Potency [8] | Potency [9] | Potency [10]

CC(C)OC(=O)c1ccccc1C(=O)OC(C)C
inactive: Potency [1] | Potency [2] | max response [3] -14% | Potency [4] | Potency [5] | Potency [6] | Potency [7] | Potency [8] | Potency [9]

Cc1ccc2c(c1)CCCN2
inactive: Potency [1] | Potency [2] | max response [3] 1.39% | Potency [4] | Potency [5] | Potency [6] | Potency [7] | Potency [8] | Potency [9]

CCSC(=O)N(CC)CC
inactive: Potency [1] | Potency [2] | max response [3] 0.524% | Potency [4] | Potency [5] | Potency [6] | Potency [7] | Potency [8] | Potency [9]

CCNc1nc(N)nc(Cl)n1
inactive: Potency [1] | Potency [2] | max response [3] 9.34% | Potency [4] | Potency [5] | Potency [6] | Potency [7] | Potency [8] | Potency [9] | Potency [10]

C=C(C)c1ccccc1
inactive: Potency [1] | Potency [2] | max response [3] 1.05% | Potency [4] | Potency [5] | Potency [6] | Potency [7] | Potency [8] | Potency [9]

COc1ccc(CCN(C)CCCN2CCc3cc(OC)c(OC)cc3CC2=O)cc1OC
inactive: Potency [1] | Potency [2] | max response [3] 9.42% | Potency [4] | Potency [5] | Potency [6] | Potency [7] | Potency [8]

O=P(O)(O)Oc1ccccc1
inactive: Potency [1] | Potency [2] | max response [3] 12.9% | Potency [4] | Potency [5] | Potency [6] | Potency [7] | Potency [8] | Potency [9]

O=C1CC[C@@H](C(=O)O)N1
inactive: Potency [1] | Potency [2] | max response [3] 0.932% | Potency [4] | Potency [5] | Potency [6] | Potency [7] | Potency [8] | Potency [9] | Potency [10]

O=C(c1ccccc1)C1CCC1
active: Potency [4] 24.5 µM | Potency [5] 38.9 µM | Potency [7] 38.9 µM | Potency [8] 27.5 µM
inactive: Potency [1] | Potency [2] | max response [3] 13.2% | Potency [6] | Potency [9]

CCN(CC)CCOC(=O)C(c1ccccc1)c1ccccc1
inactive: Potency [1] | Potency [2] | max response [3] 0.0208% | Potency [4] | Potency [5] | Potency [6] | Potency [7] | Potency [8] | Potency [9]

CCN(CC)CC(=O)Nc1c(C)cccc1C(=O)OC
inactive: Potency [1] | Potency [2] | max response [3] 0.513% | Potency [4] | Potency [5] | Potency [6] | Potency [7] | Potency [8] | Potency [9]

CCCCCCCCCCCSCC(=O)O
inactive: Potency [1] | Potency [2] | max response [3] 2.44% | Potency [4] | Potency [5] | Potency [6] | Potency [7] | Potency [8] | Potency [9] | Potency [10]

COC(=O)CC(C(C)=O)C(=O)OC (stereo unspecified)
inactive: Potency [1] | Potency [2] | max response [3] 9.23% | Potency [4] | Potency [5] | Potency [6] | Potency [7] | Potency [8] | Potency [9]

CCCCCCCC(=O)Oc1c(Br)cc(C#N)cc1Br
active: Potency [1] 38.8 µM | Potency [3] 38.8 µM
inactive: Potency [2] | Potency [4] | Potency [5] | Potency [6] | Potency [7] | Potency [8] | Potency [9]

C=CC(=O)O
inactive: Potency [1] | Potency [2] | max response [3] -0.787% | Potency [4] | Potency [5] | Potency [6] | Potency [7] | Potency [8] | Potency [9] | Potency [10]

CC(C)(C)S
inactive: Potency [1] | Potency [2] | max response [3] -0.0448% | Potency [4] | Potency [5] | Potency [6] | Potency [7] | Potency [8] | Potency [9] | Potency [10]

COC1CCC=CO1 (stereo unspecified)
inactive: Potency [1] | Potency [2] | max response [3] 9.69% | Potency [4] | Potency [5] | Potency [6] | Potency [7] | Potency [8] | Potency [9] | Potency [10]

O=C(O)c1cc(Cl)cc(Cl)c1O
inactive: Potency [1] | Potency [2] | max response [3] -0.228% | Potency [4] | Potency [5] | Potency [6] | Potency [7] | Potency [8]

O=C(c1ccccc1)c1ccc(O)cc1
inactive: Potency [1] | Potency [2] | max response [3] -20.1% | Potency [4] | Potency [5] | Potency [6] | Potency [7] | Potency [8] | Potency [9] | Potency [10]
